The values below come from the supplement of paper PMC10338343.

± gives the standard deviation. In all, about 6,600 sequences were measured (“pre-steady-state target cleavage rate”: median about 0.07, highest 2% from about 0.72 on). Many of the other results were omitted from the sample, so the highest values are more common in it than they were. Some results are limits rather than exact numbers.
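Further: 1 nM active piRISC with 0.1 nM target library at 33 °C single turnover.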

The subject of this assay is MIWI (PIWIL1) piRISC loaded with Kctd7 piRNA (30 nt). The assay is described as follows: pre-steady-state target cleavage rate (min^-1); MIWI and MILI are mouse PIWI proteins and EfPiwi is from a freshwater sponge; tags in brackets are library labels; higher = faster piRNA-guided slicing of the target. The settings on record: guide: Kctd7 piRNA 5'p-UGUUAAUCUCUCAGAGAAGGUGACAGUGAU; auxiliary factor: 500 nM mouse GTSF1. The essentials:
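The pre-steady-state cleavage rate was calculated from a burst-and-steady-state fit. Data came from Cleave-'n-Seq, in which […] transcribed, DNA-blocked target RNA library was mixed with 1 nM active affinity-purified piRISC carrying one synthetic guide, with or without 500 nM GTSF1 partner protein, in HEPES–potassium acetate buffer at 33 °C for 0–8 or 0–960 min. Uncleaved targets were sequenced and normalised to depth and to weakly complementary targets, three trials were pooled, and k3 was capped at 0.0001 min^-1.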
With UUCACUGUCACAUUCUCUGAGAGAUUAACA, the “pre-steady-state target cleavage rate” value worked out at 0.682 ± 0.031. For UACACUGUCACCUUGUCUGAGAGAUUAACA, the “pre-steady-state target cleavage rate” value came to 0.355 ± 0.042. Under UAGACUCUCACCUUCUCUGAGAGAUUAACA stands 0.431 ± 0.029; under UAGUGAGUCACCUUCUCUGAGAGAUUAUGA, 0.088 ± 0.019. Next, UUCUCUGUCACCUUCACUGAGAGAUUAACA: 0.392 ± 0.021; UAGUGUGUCACCUUCUCUGAAGAGAUUAACA: 0.00762 ± 0.0051. Next, UUCAGUGUCACCUACUCUGAGAGAUUAACA: 0.509 ± 0.033; UACACUGUCACCUUCUGUGUGAGAUUAACA: 0.0849 ± 0.012; UUCACUGUCACCUUGUCUGAGAGUUUAACA: 0.422 ± 0.077. On to UACACUGUCACCUUGCUCUGAGAGAUUAACA, for which the “pre-steady-state target cleavage rate” value amounted to 1.01 ± 0.17. Under UAGACUGUCAGCUUCUCUGAGAGUUUAACA stands 0.0686 ± 0.011; under AUCACUGUCACCUAGUCUGAGAGAUUUUGA, 0.0964 ± 0.023. As for UUGACUGUCACCUUCUCUGAGAGAUUAAGA, the “pre-steady-state target cleavage rate” value was 0.257 ± 0.034. Under UUGUCUGUCACCUUCUCUGAGAGAUUAACA stands 0.691 ± 0.031; under “AUCACUGUCACCUUCUCUGAGAGAUUAACC [g2:g30:cont:t1C]”, 0.387 ± 0.032; under AUCACUGUCGACCUUCUCUGAGAGAUUAACA, 0.172 ± 0.017. Under AUCACUGCUCACCUUCUCUGAGAGAUUAACA stands 0.8 ± 0.051; under AUCACUGUCACCUUCACUGAGAGAUUUUGA, 0.339 ± 0.082.

With UACUCUGUCACCUUCUCUGAGAGUUUAACA, the “pre-steady-state target cleavage rate” value was determined as 0.781 ± 0.098. Under UUCACUCUCACCAUCUCUGAGAGAUUAACA stands 0.465 ± 0.024. Next, UAGUGAGUCACCUUCACUGAGAGAUUUUGA: 0.0525 ± 0.017. Under UAGACUGUCACCCUUCUCUGAGAGAUUAACA stands 0.517 ± 0.042; under AUAACUGUCACCUUCUCUGAGAGAUUAACA, 0.675 ± 0.03; under UAGUCUGUCACCUUUUCUGAGAGAUUAACA, 0.542 ± 0.029. Turning to UUCGACUGUCACCUUCUCUGAGAGAUUAACA, the “pre-steady-state target cleavage rate” value worked out at 0.859 ± 0.06. As for AUCACUGGCACCUUCUCUGAGAGAUUAACA, the “pre-steady-state target cleavage rate” value amounted to 0.724 ± 0.17. Take UUCUCUGUCACGUUCUCUGAGAGAUUAACA: the “pre-steady-state target cleavage rate” value was 0.564 ± 0.026. Consider AUCGACUGUCACCUUCUCUGAGAGAUUAACA, for which the “pre-steady-state target cleavage rate” value is 0.821 ± 0.059.

For the sequence UAGUGACUCACGUUCUCUGAGAGAUUUUGA, the “pre-steady-state target cleavage rate” value was less than 0.0001.

For the sequence “UACACUGUCACCUUCUCUGAGAGAUAUUGA [g6:g28:cont:t1A]”, the “pre-steady-state target cleavage rate” value turned out to be 0.0488 ± 0.017. For the sequence AUCACUGUCACUUUCUCUGAGAGAUUAACA, the “pre-steady-state target cleavage rate” value is 0.794 ± 0.04. With UAGUGACACACCUUCUCAGAGAGAUUAAGA, the “pre-steady-state target cleavage rate” value turned out to be 0.0233 ± 0.0077.

Consider UUGACUGUCACCUUCUCUGAGAGAUUAACA, for which the “pre-steady-state target cleavage rate” value was 0.777 ± 0.042.

Take UAGACUGUCAGCUUCUCUGUGAGAUUAACA: the “pre-steady-state target cleavage rate” value was determined as 0.198 ± 0.0095. For the sequence AUCACUGUCAUCUUCUCUGAGAGAUUAACA, the “pre-steady-state target cleavage rate” value was found to be 0.827 ± 0.041. Under “UAGACUGUCACCUUCUCUGAGAGAUUAACC [g2:g27:cont:t1C]” stands 0.322 ± 0.03; under UUCACAGUCACCUUCUCUGAGAGAUUAAGA, 0.137 ± 0.027. Next, “UACACUGUCACCUUCUCUGAGAGAUUAACG [g2:g28:cont:t1G]”: 0.566 ± 0.047. As for UAGUGACACACCUUCUGUGAGAGAUUAUGA, the “pre-steady-state target cleavage rate” value is 0.015 ± 0.007.

With UAGACUGUCACCUACUCUGAGAGAUUAACA, the “pre-steady-state target cleavage rate” value is 0.666 ± 0.049. Next, UAGUGUCUCACCUUCUCUGAGAGAUUAUCA: 0.239 ± 0.033; UAGACUCUCACCUUCUCUGAGAGAUUUUGA: 0.0479 ± 0.011.

As for UUCACUGUCACCUUCUCUGAGAGUUUAUGA, the “pre-steady-state target cleavage rate” value was 0.71 ± 0.18. Next, UACACUGUCACGAACUCUGAGAGAUUAACA: 0.131 ± 0.019; UACAGUGUCACCUUCUGUGAGAGAUUAACA: 0.662 ± 0.028; UUCACUCACACCUUCUCUGAGAGAUUAAGA: 0.0618 ± 0.011.
